# According to the supplement of paper PMC8728848:
# This excerpt belongs to a sample that is enriched for the strongest signals.
# Tests used:
# Test in all cases: glycan array binding signal (z-score within array); higher = stronger binding
# Conditions in all cases: glycan notation: IUPAC condensed, linker removed
# Fuc(a1-2)Gal(b1-3)GalNAc = target: Fuc(a1-2)Gal(b1-3)GalNAc
# In short: (§1)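 Glycan array data came from 3228 arrays in the Consortium for Functional Glycomics database, and only arrays with an available protein sequence were kept. Glycan names were put into IUPAC-condensed notation, and columns mapping to the same glycan were averaged. The binding signal is a within-array Z-score, averaged across arrays of one protein sequence run at different concentrations or buffers and across linkers. A negative Z-score can be read as non-binding.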
# [1] = target: Fuc(a1-2)Gal(b1-3)GlcNAc(b1-2)Man(a1-3)[Fuc(a1-2)Gal(b1-3)GlcNAc(b1-2)Man(a1-6)]Man(b1-4)GlcNAc(b1-4)GlcNAc
# In short: as §1
# [2] = target: Fuc(a1-2)Gal(b1-4)GlcNAc(b1-2)[Fuc(a1-2)Gal(b1-4)GlcNAc(b1-4)]Man(a1-3)[Fuc(a1-2)Gal(b1-4)GlcNAc(b1-2)Man(a1-6)]Man(b1-4)GlcNAc(b1-4)GlcNAc
# In short: as §1
# [3] = target: Fuc(a1-2)[Gal(a1-3)]Gal(b1-4)Glc
# In short: as §1
# [4] = target: Fuc(a1-2)[Gal(a1-3)]Gal(b1-4)GlcNAc(b1-2)Man(a1-3)[Fuc(a1-2)[Gal(a1-3)]Gal(b1-4)GlcNAc(b1-2)Man(a1-6)]Man(b1-4)GlcNAc(b1-4)GlcNAc
# In short: as §1
# [5] = target: Fuc(a1-2)[Gal(a1-3)]Gal(b1-4)[Fuc(a1-3)]GlcNAc
# In short: as §1
# [6] = target: Fuc(a1-2)[GalNAc(a1-3)]Gal(b1-3)GlcNAc(b1-2)Man(a1-3)[Fuc(a1-2)[GalNAc(a1-3)]Gal(b1-3)GlcNAc(b1-2)Man(a1-6)]Man(b1-4)GlcNAc(b1-4)[Fuc(a1-6)]GlcNAc
# In short: as §1
# [7] = target: Fuc(a1-2)[GalNAc(a1-3)]Gal(b1-4)GlcNAc(b1-2)Man(a1-3)[Fuc(a1-2)[GalNAc(a1-3)]Gal(b1-4)GlcNAc(b1-2)Man(a1-6)]Man(b1-4)GlcNAc(b1-4)GlcNAc
# In short: as §1
# [8] = target: Fuc(a1-2)[GalNAc(a1-3)]Gal(b1-4)GlcNAc(b1-3)Gal(b1-4)GlcNAc
# In short: as §1
# [9] = target: Fuc(a1-2)[GalNAc(a1-3)]Gal(b1-4)GlcNAc(b1-3)Gal(b1-4)GlcNAc(b1-3)Gal(b1-4)GlcNAc
# In short: as §1
# [10] = target: Fuc(a1-3)[Gal(b1-4)]GlcNAc(b1-2)Man(a1-6)[Gal(b1-4)GlcNAc(b1-2)Man(a1-3)]Man(b1-4)GlcNAc(b1-4)GlcNAc
# In short: as §1
# Gal(a1-3)Gal = target: Gal(a1-3)Gal
# In short: as §1
# [11] = target: Gal(a1-3)Gal(b1-4)[Fuc(a1-3)]GlcNAc(b1-2)Man(a1-3)[Gal(a1-3)Gal(b1-4)[Fuc(a1-3)]GlcNAc(b1-2)Man(a1-6)]Man(b1-4)GlcNAc(b1-4)GlcNAc
# In short: as §1
# Gal(b1-2)Gal = target: Gal(b1-2)Gal
# In short: as §1
# [12] = target: Gal(b1-3)GalNAc(a1-3)[Fuc(a1-2)]Gal(b1-4)GlcNAc
# In short: as §1
# Gal(b1-3)GlcNAc = target: Gal(b1-3)GlcNAc
# In short: as §1
# [13] = target: Gal(b1-3)GlcNAc(b1-2)Man(a1-3)[Gal(b1-3)GlcNAc(b1-2)Man(a1-6)]Man(b1-4)GlcNAc(b1-4)[Fuc(a1-6)]GlcNAc
# In short: as §1
# [14] = target: Gal(b1-3)GlcNAc(b1-3)Gal(b1-4)Glc
# In short: as §1
# [15] = target: Gal(b1-3)GlcNAc(b1-3)GalNAc
# In short: as §1
# Gal(b1-4)Gal = target: Gal(b1-4)Gal
# In short: as §1
# [16] = target: Gal(b1-4)GlcNAc(b1-2)Man(a1-3)[Man(a1-6)]Man(b1-4)GlcNAc(b1-4)GlcNAc
# In short: as §1
# [17] = target: Gal(b1-4)GlcNAc(b1-2)[Gal(b1-4)GlcNAc(b1-6)]Man(a1-6)[GlcNAc(b1-4)][Gal(b1-4)GlcNAc(b1-2)Man(a1-3)]Man(b1-4)GlcNAc(b1-4)GlcNAc
# In short: as §1
# [18] = target: Gal(b1-4)GlcNAc(b1-3)Gal(b1-3)GlcNAc
# In short: as §1
# [19] = target: Gal(b1-4)GlcNAc(b1-3)Gal(b1-4)Glc
# In short: as §1
# Gal3S6S(b1-4)GlcNAc6S = target: Gal3S6S(b1-4)GlcNAc6S
# In short: as §1
# Gal6S(b1-4)Glc6S = target: Gal6S(b1-4)Glc6S
# In short: as §1
# Gal6S(b1-4)GlcNAc = target: Gal6S(b1-4)GlcNAc
# In short: as §1
# GalNAc6S(b1-4)GlcNAc = target: GalNAc6S(b1-4)GlcNAc
# In short: as §1
# [20] = target: Glc(a1-6)Glc(a1-6)Glc(a1-6)Glc
# In short: as §1
# Glc(b1-4)Glc = target: Glc(b1-4)Glc
# In short: as §1
# [21] = target: Fuc(a1-2)Gal(b1-4)[Fuc(a1-3)]GlcNAc(b1-3)Gal(b1-4)[Fuc(a1-3)]GlcNAc
# In short: as §1
# Fuc(a1-2)GlcNAc = target: Fuc(a1-2)GlcNAc
# In short: as §1
# [22] = target: Fuc(a1-3)[Gal3S(b1-4)]GlcNAc
# In short: as §1
# [23] = target: Gal(b1-3)[Fuc(a1-4)]GlcNAc(b1-3)Gal(b1-4)[Fuc(a1-3)]GlcNAc
# In short: as §1
# [24] = target: Gal(b1-4)GlcNAc(b1-3)Gal(b1-4)[Fuc(a1-3)]GlcNAc(b1-3)Gal(b1-4)[Fuc(a1-3)]GlcNAc
# In short: as §1
# Gal3S(b1-4)Glc = target: Gal3S(b1-4)Glc
# In short: as §1
# Gal3S(b1-4)GlcNAc6S = target: Gal3S(b1-4)GlcNAc6S
# In short: as §1
# [25] = target: GlcNAc(b1-2)Gal(b1-3)GalNAc
# In short: as §1
# Kdn(a2-3)Gal(b1-4)GlcNAc = target: Kdn(a2-3)Gal(b1-4)GlcNAc
# In short: as §1
# Man(a1-3)[Man(a1-6)]Man = target: Man(a1-3)[Man(a1-6)]Man
# In short: as §1
# [26] = target: Neu5Ac(a2-3)Gal(b1-3)GalNAc6S
# In short: as §1
# [27] = target: Neu5Ac(a2-3)Gal(b1-4)GlcNAc(b1-3)Gal(b1-4)GlcNAc
# In short: as §1
# [28] = target: Neu5Ac(a2-6)Gal(b1-4)GlcNAc(b1-2)Man(a1-3)[Neu5Ac(a2-6)Gal(b1-4)GlcNAc(b1-2)Man(a1-6)]Man(b1-4)GlcNAc(b1-4)GlcNAc
# In short: as §1
# [29] = target: Neu5Ac(a2-6)Gal(b1-4)GlcNAc6S
# In short: as §1
# [30] = target: Neu5Ac9Ac(a2-6)Gal(b1-4)GlcNAc
# In short: as §1
binder,measurement,setting,value
"Gal 8 (Homo sapiens), O00214_1 (protein) MMLSLNNLQNIIYNPVIPFVGTIPDQLDPGTLIVIRGHVPSDADRFQVDLQNGSSMKPRADVAFHFNPRFKRAGCIVCNTLINEKWGREEITYDTPFKREKSFEIVIMVLKDKFQVAVNGKHTLLYGHRIGPEKIDTLGIYGKVNIHSIGFSFSSDLQSTQASSLELTEISRENVPKSGTPQLRLPFAARLNTPMGPGRTVVVKGEVNANAKSFNVDLLAGKSKDIALHLNPRLNIKAFVRNSFLQESWGEEERNITSFPFSPGMYFEMIIYCDVREFKVAVNGVHSLEYKHRFKELSSIDTLEINGDIHLLEVRSW",glycan array binding signal (z-score),Fuc(a1-2)Gal(b1-3)GalNAc,-0.23
same,glycan array binding signal (z-score),[1],0.466
same,glycan array binding signal (z-score),[2],-1.24
same,glycan array binding signal (z-score),[3],3.1
same,glycan array binding signal (z-score),[4],2.33
same,glycan array binding signal (z-score),[5],-0.143
same,glycan array binding signal (z-score),[6],1.73
same,glycan array binding signal (z-score),[7],2.14
same,glycan array binding signal (z-score),[8],2.58
same,glycan array binding signal (z-score),[9],2.31
same,glycan array binding signal (z-score),[10],-0.273
same,glycan array binding signal (z-score),Gal(a1-3)Gal,-0.252
same,glycan array binding signal (z-score),[11],-0.137
same,glycan array binding signal (z-score),Gal(b1-2)Gal,-0.201
same,glycan array binding signal (z-score),[12],2.17
same,glycan array binding signal (z-score),Gal(b1-3)GlcNAc,-0.167
same,glycan array binding signal (z-score),[13],-0.63
same,glycan array binding signal (z-score),[14],0.084
same,glycan array binding signal (z-score),[15],-0.235
same,glycan array binding signal (z-score),Gal(b1-4)Gal,-0.099
same,glycan array binding signal (z-score),[16],0.003
same,glycan array binding signal (z-score),[17],-0.251
same,glycan array binding signal (z-score),[18],1.38
same,glycan array binding signal (z-score),[19],2.32
same,glycan array binding signal (z-score),Gal3S6S(b1-4)GlcNAc6S,-0.201
same,glycan array binding signal (z-score),Gal6S(b1-4)Glc6S,-0.094
same,glycan array binding signal (z-score),Gal6S(b1-4)GlcNAc,-0.172
same,glycan array binding signal (z-score),GalNAc6S(b1-4)GlcNAc,-0.215
same,glycan array binding signal (z-score),[20],-0.23
same,glycan array binding signal (z-score),Glc(b1-4)Glc,0.078
"MMR (Homo sapiens), P22897 (protein) MRLPLLLVFASVIPGAVLLLDTRQFLIYNEDHKRCVDAVSPSAVQTAACNQDAESQKFRWVSESQIMSVAFKLCLGVPSKTDWVAITLYACDSKSEFQKWECKNDTLLGIKGEDLFFNYGNRQEKNIMLYKGSGLWSRWKIYGTTDNLCSRGYEAMYTLLGNANGATCAFPFKFENKWYADCTSAGRSDGWLWCGTTTDYDTDKLFGYCPLKFEGSESLWNKDPLTSVSYQINSKSALTWHQARKSCQQQNAELLSITEIHEQTYLTGLTSSLTSGLWIGLNSLSFNSGWQWSDRSPFRYLNWLPGSPSAEPGKSCVSLNPGKNAKWENLECVQKLGYICKKGNTTLNSFVIPSESDVPTHCPSQWWPYAGHCYKIHRDEKKIQRDALTTCRKEGGDLTSIHTIEELDFIISQLGYEPNDELWIGLNDIKIQMYFEWSDGTPVTFTKWLRGEPSHENNRQEDCVVMKGKDGYWADRGCEWPLGYICKMKSRSQGPEIVEVEKGCRKGWKKHHFYCYMIGHTLSTFAEANQTCNNENAYLTTIEDRYEQAFLTSFVGLRPEKYFWTGLSDIQTKGTFQWTIEEEVRFTHWNSDMPGRKPGCVAMRTGIAGGLWDVLKCDEKAKFVCKHWAEGVTHPPKPTTTPEPKCPEDWGASSRTSLCFKLYAKGKHEKKTWFESRDFCRALGGDLASINNKEEQQTIWRLITASGSYHKLFWLGLTYGSPSEGFTWSDGSPVSYENWAYGEPNNYQNVEYCGELKGDPTMSWNDINCEHLNNWICQIQKGQTPKPEPTPAPQDNPPVTEDGWVIYKDYQYYFSKEKETMDNARAFCKRNFGDLVSIQSESEKKFLWKYVNRNDAQSAYFIGLLISLDKKFAWMDGSKVDYVSWATGEPNFANEDENCVTMYSNSGFWNDINCGYPNAFICQRHNSSINATTVMPTMPSVPSGCKEGWNFYSNKCFKIFGFMEEERKNWQEARKACIGFGGNLVSIQNEKEQAFLTYHMKDSTFSAWTGLNDVNSEHTFLWTDGRGVHYTNWGKGYPGGRRSSLSYEDADCVVIIGGASNEAGKWMDDTCDSKRGYICQTRSDPSLTNPPATIQTDGFVKYGKSSYSLMRQKFQWHEAETYCKLHNSLIASILDPYSNAFAWLQMETSNERVWIALNSNLTDNQYTWTDKWRVRYTNWAADEPKLKSACVYLDLDGYWKTAHCNESFYFLCKRSDEIPATEPPQLPGRCPESDHTAWIPFHGHCYYIESSYTRNWGQASLECLRMGSSLVSIESAAESSFLSYRVEPLKSKTNFWIGLFRNVEGTWLWINNSPVSFVNWNTGDPSGERNDCVALHASSGFWSNIHCSSYKGYICKRPKIIDAKPTHELLTTKADTRKMDPSKPSSNVAGVVIIVILLILTGAGLAAYFFYKKRRVHLPQEGAFENTLYFNSQSSPGTSDMKDLVGNIEQNEHSVI",glycan array binding signal (z-score),Fuc(a1-2)Gal(b1-3)GalNAc,-0.435
same,glycan array binding signal (z-score),[21],-0.234
same,glycan array binding signal (z-score),Fuc(a1-2)GlcNAc,-0.407
same,glycan array binding signal (z-score),[22],2.96
same,glycan array binding signal (z-score),[23],-0.37
same,glycan array binding signal (z-score),[24],0.283
same,glycan array binding signal (z-score),Gal3S(b1-4)Glc,3.67
same,glycan array binding signal (z-score),Gal3S(b1-4)GlcNAc6S,3.5
same,glycan array binding signal (z-score),Gal3S6S(b1-4)GlcNAc6S,3.58
same,glycan array binding signal (z-score),[25],-0.453
same,glycan array binding signal (z-score),Kdn(a2-3)Gal(b1-4)GlcNAc,0.013
same,glycan array binding signal (z-score),Man(a1-3)[Man(a1-6)]Man,3.57
same,glycan array binding signal (z-score),[26],-0.344
same,glycan array binding signal (z-score),[27],-0.439
same,glycan array binding signal (z-score),[28],-0.418
same,glycan array binding signal (z-score),[29],-0.155
same,glycan array binding signal (z-score),[30],-0.397
